In PubChem BioAssay AID1159580 (chemical genetic matrix, 2015):
Where “and” joins values, the source holds several entries; their conditions need not be identical. Equal entries are not always repeated. Among all 5,500 compounds or so, about 2,000 (36%) were called active. Roughly 18% stayed inconclusive and do not appear here. No stated cut-off is given here; in the data, active means normalized growth mostly below about 0.91 (no sharp cut-off); inconclusive means no clear call, values can overlap the other calls; inactive means mostly above about 0.92. The list shows a part of the results.

Assay: chemical genetic growth profiling, strain panel (AID 1159580);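 further: tested at 20 µM; growth read once vehicle control cultures reached saturation at 30 °C; 1 = growth at the plate median or of vehicle wells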
Settings: S. cerevisiae deletion strains, growth OD

Measured: normalized growth

CC(=O)OC1CCC23CC1(C)CCC2C(C)(C)CC3OC(C)=O (stereo unspecified)
inactive: locus YAL021C, strain ccr4, stronger effect = lower value 1.04 | locus YAL026C, strain drs2, stronger effect = lower value 1.02 | locus YAL030W, strain snc1, stronger effect = lower value 0.996 | locus YBL061C, strain skt5, stronger effect = lower value 1.01 | locus YBR009C, strain hhf1, stronger effect = lower value 1.01 | locus YBR021W, strain FUR4, stronger effect = lower value 1.01 | locus YBR023C, strain chs3, stronger effect = lower value 0.981 | locus YBR171W, strain sec66, stronger effect = lower value 0.999 | locus YBR229C, strain ROT2, stronger effect = lower value 0.988 | locus YBR231C, strain swc5, stronger effect = lower value 1.02 | locus YBR279W, strain paf1, stronger effect = lower value 1.04 | locus YCL011C, strain gbp2, stronger effect = lower value 0.995 | locus YCL016C, strain dcc1, stronger effect = lower value 0.978 | locus YCL029C, strain bik1, stronger effect = lower value 1.01 | locus YCL061C, strain MRC1, stronger effect = lower value 1.01 | locus YCL069W, strain vba3, stronger effect = lower value 0.991 | locus YCR088W, strain abp1, stronger effect = lower value 0.992 | locus YDL005C, strain med2, stronger effect = lower value 0.994 | locus YDL035C, strain GPR1, stronger effect = lower value 1.01 | locus YDL040C, strain nat1, stronger effect = lower value 0.999 | locus YDL074C, strain BRE1, stronger effect = lower value 1.01 | locus YDL101C, strain DUN1, stronger effect = lower value 1.04 | locus YDL134C, strain PPH21, stronger effect = lower value 1.02 | locus YDL185W, strain tfp1, stronger effect = lower value 1.03 | locus YDL192W, strain arf1, stronger effect = lower value 0.974 | locus YDR001C, strain nth1, stronger effect = lower value 0.984 | locus YDR069C, strain doa4, stronger effect = lower value 1.01 | locus YDR101C, strain arx1, stronger effect = lower value 0.98 | locus YDR137W, strain rgp1, stronger effect = lower value 0.882 | locus YDR159W, strain sac3, stronger effect = lower value 1.03 | locus YDR162C, strain NBP2, stronger effect = lower value 0.95 | locus YDR195W, strain ref2 1.03 | locus YDR297W, strain sur2, stronger effect = lower value 1.01 | locus YDR318W, strain mcm21, stronger effect = lower value 1 | locus YDR334W, strain swr1, stronger effect = lower value 1.01 | locus YDR335W, strain msn5, stronger effect = lower value 1 | locus YDR388W, stronger effect = lower value 0.989 | locus YDR502C, strain sam2, stronger effect = lower value 1.01 | locus YEL003W, strain gim4, stronger effect = lower value 1.03 | locus YEL037C, strain rad23, stronger effect = lower value 1.01 | locus YEL061C, strain CIN8 (second series), stronger effect = lower value 1 | locus YER015W, strain faa2, stronger effect = lower value 1.02 | locus YER016W, strain bim1, stronger effect = lower value 1 | locus YER110C, stronger effect = lower value 1.03 | locus YER111C, strain swi4, stronger effect = lower value 1.01 | locus YER155C, strain BEM2 (second series), stronger effect = lower value 0.99 | locus YER155C, strain BEM2, stronger effect = lower value 1.02 | locus YER167W, strain BCK2, stronger effect = lower value 0.997 | locus YFR010W, strain ubp6, stronger effect = lower value 1.05 | locus YGL078C, strain dbp3, stronger effect = lower value 1 | locus YGL086W, strain mad1, stronger effect = lower value 0.959 | locus YGL167C, strain pmr1, stronger effect = lower value 0.993 | locus YGL173C, strain kem1, stronger effect = lower value 1.03 | locus YGL227W, strain vid30, stronger effect = lower value 1.01 | locus YGL240W, strain doc1, stronger effect = lower value 1.01 | locus YGL248W, strain PDE1, stronger effect = lower value 1.04 | locus YGL253W, strain hxk2, stronger effect = lower value 1.02 | locus YGR078C, strain PAC10, stronger effect = lower value 0.987 | locus YGR135W, strain pre9, stronger effect = lower value 1.02 | locus YGR252W, strain gcn5, stronger effect = lower value 1.1 | locus YHR013C, strain ard1, stronger effect = lower value 1.01 | locus YHR027C, strain rpn1, stronger effect = lower value 1 | locus YHR030C, strain SLT2, stronger effect = lower value 1.01 | locus YHR079C, strain IRE1 (second series), stronger effect = lower value 0.995 | locus YHR079C, strain IRE1, stronger effect = lower value 1.01 | locus YHR094C, strain hxt1, stronger effect = lower value 0.998 | locus YHR129C, strain ARP1, stronger effect = lower value 1 | locus YHR142W, strain chs7, stronger effect = lower value 0.963 | locus YHR200W, strain rpn10, stronger effect = lower value 0.995 | locus YIL066C, strain RNR3, stronger effect = lower value 0.997 | locus YIL073C, strain SPO22, stronger effect = lower value 0.995 | locus YIL125W, strain kgd1, stronger effect = lower value 0.998 | locus YIR030C, strain dcg1, stronger effect = lower value 0.988 | locus YJL092W, strain hpr5, stronger effect = lower value 1.01 | locus YJL095W, strain BCK1 (second series), stronger effect = lower value 1.01 | locus YJL095W, strain BCK1, stronger effect = lower value 0.969 and 1.04 | locus YJL115W, strain asf1, stronger effect = lower value 1.01 | locus YJL129C, strain trk1, stronger effect = lower value 0.881 | locus YJL134W, strain LCB3, stronger effect = lower value 0.998 | locus YJL154C, strain vps35, stronger effect = lower value 1 | locus YJL164C, strain tpk1, stronger effect = lower value 1.02 | locus YJL166W, strain qcr8, stronger effect = lower value 0.993 | locus YJL168C, strain set2, stronger effect = lower value 0.985 | locus YJL187C, strain SWE1 (second series), stronger effect = lower value 1.07 | locus YJR043C, strain POL32, stronger effect = lower value 1.04 | locus YJR066W, strain TOR1, stronger effect = lower value 0.98 | locus YJR075W, strain HOC1, stronger effect = lower value 0.999 | locus YKL009W, strain mrt4, stronger effect = lower value 0.992 | locus YKL068W, stronger effect = lower value 0.972 | locus YKL085W, strain MDH1 (second series), stronger effect = lower value 0.967 | locus YKL085W, strain MDH1, stronger effect = lower value 0.967 | locus YKL160W, strain elf1, stronger effect = lower value 1 | locus YKR001C, strain vps1, stronger effect = lower value 1.01 | locus YKR026C, strain gcn3, stronger effect = lower value 0.991 | locus YKR091W, strain srl3, stronger effect = lower value 0.981 | locus YLL001W, strain dnm1, stronger effect = lower value 0.995 | locus YLL026W, stronger effect = lower value 1 | locus YLL041C, strain sdh2, stronger effect = lower value 0.994 | locus YLR027C, strain aat2, stronger effect = lower value 1.01 | locus YLR039C, strain RIC1, stronger effect = lower value 0.968 | locus YLR058C, strain SHM2, stronger effect = lower value 1.05 | locus YLR102C, strain apc9, stronger effect = lower value 1.01 | locus YLR113W, strain HOG1, stronger effect = lower value 1 | locus YLR221C, strain rsa3, stronger effect = lower value 1.01 | locus YLR258W, strain gsy2, stronger effect = lower value 1.01 | locus YLR262C, strain YPT6 (second series), stronger effect = lower value 0.961 | locus YLR262C, strain YPT6, stronger effect = lower value 0.929 | locus YLR268W, strain sec22, stronger effect = lower value 0.997 | locus YLR320W, strain mms22, stronger effect = lower value 0.959 | locus YLR342W, strain FKS1 (second series), stronger effect = lower value 1 | locus YLR342W, strain FKS1, stronger effect = lower value 0.988 | locus YLR357W, strain rsc2, stronger effect = lower value 1.07 | locus YLR370C, strain arc18, stronger effect = lower value 1.04 | locus YLR371W, strain rom2, stronger effect = lower value 0.959 | locus YLR384C, strain iki3, stronger effect = lower value 0.997 | locus YLR418C, strain cdc73, stronger effect = lower value 0.904 | locus YML016C, strain PPZ1, stronger effect = lower value 1.02 | locus YML032C, strain rad52, stronger effect = lower value 1.01 | locus YML120C, strain ndi1, stronger effect = lower value 0.965 | locus YML124C, strain tub3, stronger effect = lower value 0.99 | locus YMR058W, strain fet3, stronger effect = lower value 1.03 | locus YMR078C, strain ctf18, stronger effect = lower value 0.991 | locus YMR125W, strain sto1, stronger effect = lower value 1 | locus YMR129W, stronger effect = lower value 1 | locus YMR205C, strain PFK2, stronger effect = lower value 0.924 | locus YMR223W, strain ubp8, stronger effect = lower value 1 | locus YMR231W, strain pep5, stronger effect = lower value 1.02 | locus YMR307W, strain GAS1, stronger effect = lower value 0.976 | locus YNL067W, strain RPL9B, stronger effect = lower value 1.01 | locus YNL153C, strain GIM3, stronger effect = lower value 1.03 | locus YNL183C, strain NPR1, stronger effect = lower value 0.974 | locus YNL209W, strain ssb2, stronger effect = lower value 1.01 | locus YNL233W, strain BNI4, stronger effect = lower value 1.01 | locus YNL248C, strain rpa49, stronger effect = lower value 1.04 | locus YNL250W, strain rad50, stronger effect = lower value 1.03 | locus YNL271C, strain bni1, stronger effect = lower value 0.996 | locus YNL298W, strain CLA4, stronger effect = lower value 1 | locus YNL307C, strain MCK1, stronger effect = lower value 0.943 | locus YNL322C, strain KRE1 (second series), stronger effect = lower value 1.01 | locus YNL322C, strain KRE1, stronger effect = lower value 1 | locus YNR049C, strain mso1, stronger effect = lower value 0.984 | locus YNR052C, strain pop2, stronger effect = lower value 1.01 | locus YOL012C, strain htz1 0.724 | locus YOL147C, strain pex11, stronger effect = lower value 1 | locus YOR001W, strain rrp6, stronger effect = lower value 1.04 | locus YOR061W, strain CKA2, stronger effect = lower value 1.03 | locus YOR069W, strain VPS5, stronger effect = lower value 1.01 | locus YOR070C, strain gyp1, stronger effect = lower value 1.01 | locus YOR080W, strain dia2, stronger effect = lower value 1.02 | locus YOR083W, strain WHI5, stronger effect = lower value 1.02 | locus YOR106W, strain vam3, stronger effect = lower value 1.01 | locus YOR136W, strain idh2, stronger effect = lower value 1.02 | locus YOR144C, strain elg1, stronger effect = lower value 0.993 | locus YOR231W, strain MKK1, stronger effect = lower value 1.04 | locus YOR265W, strain rbl2, stronger effect = lower value 1.02 | locus YOR270C, strain vph1, stronger effect = lower value 0.851 | locus YOR290C, strain snf2, stronger effect = lower value 0.977 | locus YOR316C, strain cot1, stronger effect = lower value 1 | locus YPL051W, strain arl3, stronger effect = lower value 0.994 | locus YPL078C, strain atp4, stronger effect = lower value 0.941 | locus YPL106C, strain sse1, stronger effect = lower value 1.07 | locus YPL240C, strain hsp82, stronger effect = lower value 0.999 | locus YPL256C, strain CLN2, stronger effect = lower value 1.02 | locus YPR119W, strain clb2, stronger effect = lower value 0.988 | locus YPR141C, strain kar3, stronger effect = lower value 0.971 | locus YPR163C, strain tif3, stronger effect = lower value 0.991 | locus YPR167C, strain met16, stronger effect = lower value 0.994 | strain wtn01, stronger effect = lower value 0.985
active: locus YDR392W, strain spt3, stronger effect = lower value 0.528 | locus YNL071W, strain lat1, stronger effect = lower value 0.836 | locus YOR184W, strain ser1, stronger effect = lower value 0.852
